According to PubChem BioAssay AID651820 (National Center for Advancing Translational Sciences (NCATS), 2012):
The campaign covered roughly 340,000 compounds. About 12,000 (3.5%) were called active. Inconclusive results (about 18%) are left out. Shown is part of a subset that was picked to be rich in actives. Values without a mark were called inactive. Calls come from the whole dose curve; as a rule, active = well fitted inhibition curve with a large enough effect; inconclusive = small, poorly fitted or top-dose-only effect, or another doubt; inactive = no such curve, though single readings can be large or run the other way.

Experiment: qHTS Assay for Inhibitors of Hepatitis C Virus (HCV)
Details: Huh7.5.1 HCVcc-Cre infection, luciferase reporter, 44 h; series mostly up to 41.8 µM; activity change, negative = inhibition: at the top concentration
Text: Hepatitis C virus (HCV) infects about 200 million people in the world. Many infected people progress to chronic liver disease including cirrhosis with a risk of developing liver cancer. To date, there is no effective vaccine for hepatitis C. Current therapy based on interferon is only effective in about half of the patients and is associated with significant adverse effects. The fraction of people with HCV who can complete a successful treatment is estimated to be no more than 10 percent. Recent development of direct-acting antivirals against HCV, such as protease and polymerase inhibitors, is promising but still requires combination with peginterferon and ribavirin for maximal efficacy. In addition, these agents are associated with high rate of resistance and many have significant side effects. Due to the lack of a culture system for infectious HCV, the search for new HCV drugs has been greatly hampered. […] High-throughput screening (HTS) with an infectious HCV system would cover the complete spectrum of potentially druggable targets in all stages of HCV lifecycle, and would have more biological relevance than other cell-based assays. Moreover, targeting several key processes in the viral life cycle may not only increase antiviral efficacy; more importantly, it may also reduce the capacity of the virus to develop resistance to the compound. The goal of this project is to identify novel HCV inhibitors as new therapies for hepatitis C, using a highly sensitive and specific assay platform which is based on a HCV infectious cell culture system established in the laboratory and adapted for high-throughput HCV drug screen. NIH Chemical Genomics Center [NCGC] NIH Molecular Libraries Probe Centers Network [MLPCN] MLPCN Grant: MH095511 Assay Submitter (PI): Jake Liang, NIDDK
The assay will start with plating 1,000 cells/well in 3 µL volume and culture for 4 h. Then 23 nL of compounds from the library collection will be added to each well, followed by adding 2.5 µL of HCVcc-Cre virus (~ 0.5 moi) and further cultured for 44 h before the luciferase assay. A volume of 4.5 µL luciferase substrates will be added to each well and the plates will be incubated at room temperature for 15 min. and then read for 15 sec. for the luciferase activity
% is set by controls: 0 for no effect and ±100 for the full control effect.

Structure (SMILES)	activity change, negative = inhibition	Potency
CCC1([N+](=O)[O-])COC(c2ccc(C(C)C)cc2)OC1 (configuration not stated)	-0.561%	–
CCCS(=O)(=O)N1CCC(CCOc2ccccc2)(C(=O)OCC)CC1	-7.6%	–
COc1ccc2c(C)cc3nnnn3c2c1	-4.35%	–
CCOC(=O)c1ccccc1NC(=O)COC(=O)C(Cc1c[nH]c2ccccc12)NC(C)=O (configuration not stated)	17%	–
CCCCNC(=O)C(C)N(CCN(C)C)C(=O)CCCCCN1C(=O)NC(c2ccc(Cl)cc2)C(C(=O)OCc2ccccc2)=C1C (configuration not stated)	–	11.2 µM (active)
CN(C)CCN(C(=O)CN1C(=O)c2ccccc2C1=O)c1nc2cc3c(cc2s1)OCCO3	12.9%	–
CNC(=O)c1cccc2nc3ccccc3nc12	–	11.2 µM (active)
Cc1cc2oc(=O)cc(CN3CCN(Cc4ccccc4)CC3)c2cc1C	-11.3%	–
O=C(NCCc1ccccc1)c1cccc(NC(=O)c2ccccc2)c1	-4.33%	–
O=C(CNC(=O)c1ccccc1F)OCC(=O)c1c[nH]c2ccccc12	7.77%	–
O=C(c1ccc(Cl)c(S(=O)(=O)N2CCCCC2)c1)N1CCCCCC1	-27.9%	–
CCNC(=O)N(CC)C[C@H]1N[C@@](CC)(C(=O)OC)[C@H]2C(=O)N(Cc3ccccc3)C(=O)[C@@H]12	23% [at 8.37 µM]	–
COc1ccc(-c2ccc3nnc(SCC(=O)Nc4ccc(NC(C)=O)cc4)n3n2)cc1	-24.5%	–
Cc1c(C(=O)Nc2cccc(S(=O)(=O)N3CCOCC3)c2)oc2ccccc12	–	14.1 µM (active)
COc1ccc(-c2nnc(SC(C)C(=O)NC3CC3)o2)cc1 (configuration not stated)	4.88%	–
CC1C(C)N(C(=O)CCl)c2ccccc2N1C(=O)CCl (configuration not stated)	–	4.47 µM (active)
CCOC(=O)C1=C(C)NC(=O)NC1c1ccccc1 (configuration not stated)	6.14%	–
Cn1nccc1NC(=O)Nc1ccc(OC(F)(F)F)cc1	4.83%	–
Cc1cc(O)c(Sc2ccccc2)c(=O)o1	4.91%	–
CCN(CC(=O)Nc1ccccc1C(F)(F)F)C(=O)CSCc1c(C)noc1C	1.18%	–
CN(C(=O)CN1C(=O)NC(C)(CCc2ccccc2)C1=O)c1ccccc1 (configuration not stated)	16.1%	–
N#Cc1ccc(C(=O)Nc2nc(-c3cccs3)c(C(=O)C(F)(F)F)s2)cc1	–	11.2 µM (active)
c1ccc(Nc2nc(N3CCOCC3)c3ccccc3n2)cc1	–	11.2 µM (active)
O=C(COc1ccc([N+](=O)[O-])cc1Cl)Nc1ccc2[nH]c(=O)[nH]c2c1	1.57%	–
O=C(Cc1ccc(NC(=O)C2CCCN(C(=O)C3CCCCC3)C2)cc1)Nc1cccc(C(=O)N2CCCCC2)c1 (configuration not stated)	-22.8% [at 8.37 µM]	–

Structure (SMILES)	activity change, negative = inhibition	Potency
CCCCn1c(N)c(N(CC(C)C)C(=O)CN(C)S(=O)(=O)c2ccc(F)cc2)c(=O)[nH]c1=O	2.2%	–
CS(=O)(=O)c1ccc(Cl)c(NC(=O)COC(=O)c2cccc(S(=O)(=O)N3CCCC3)c2)c1	8.03%	–
CN(C(=O)c1cccc(NC(=O)Cc2ccc(NC(=O)C3CCCN(C(=O)C4CCCC4)C3)cc2)c1)C1CCC1 (configuration not stated)	-26.3% [at 8.37 µM]	–
COc1cccc(-c2nc3cc(C)ccc3o2)c1	15.5%	–
O=C1OC(/C=C/c2ccccc2)=NC/1=C/c1ccco1	2.84%	–
O=C(CC1SCCNC1=O)Nc1ccc(Cl)c(Cl)c1 (configuration not stated)	13.4%	–
CCOC(=O)C1(CCOC)CCN(Cc2ccc(C(=O)OC)cc2)CC1	3.41%	–
Cc1nn(C)cc1/C=N/NC(=O)c1sc2ccccc2c1Cl	-3.97%	–
O=C(OCc1cc(=O)n2ccsc2n1)C1(c2ccc(Cl)cc2)CC1	-13.4%	–
CN(C(=O)c1cccc(NC(=O)Cc2ccc([N+](=O)[O-])cc2)c1)C1CCC1	–	3.16 µM (active)
CCOC(=O)/C=C/c1ccc(C(F)(F)F)cc1S(=O)(=O)NC(C)(C)C	4.83%	–
CCn1c(SCC(=O)NCC2CCCO2)nc2ccccc21 (configuration not stated)	5.12%	–
CCOc1ccc(CCNC(=O)COC(=O)C2CCN(S(=O)(=O)c3ccccc3)CC2)cc1OCC	-13.1%	–
Cc1ccc(-n2nc3c(=O)n(C(C)C(=O)NCc4ccc5c(c4)OCO5)nc(C)c3c2C)cc1 (configuration not stated)	–	11.2 µM (active)
O=c1[nH]c2c(c(=O)n1-c1ccccc1)CCO2	25.9%	–
COc1cc2c(cc1OC)C(c1ccncc1)CC(=O)N2 (configuration not stated)	29.9%	–
Cc1nn(C)cc1/C=C1\CCC/C(=C\c2cn(C)nc2C)C1=O	–	10 µM (active)
CNC(=O)c1ccsc1NC(=O)c1ccc(S(=O)(=O)N2CCOCC2)cc1	-5.81%	–
COc1ccc(C)cc1NC(=O)CSc1nc(SC)ns1	–	11.2 µM (active)
CCCCN1C(N)=NC[C@@H]1Cc1ccccc1	14%	–
CC(OC(=O)CNC(=O)c1ccc(Cl)c([N+](=O)[O-])c1)C(=O)NCc1ccco1 (configuration not stated)	-1.08% [at 8.37 µM]	–
CCN(CC(=O)Nc1cc(Cl)ccc1C)C(=O)CN1C(=O)NC2(CCCC2)C1=O	14%	–
CCOc1ccc(N2CC(C(=O)NCCN3C(=O)S/C(=C\c4cccnc4)C3=O)CC2=O)cc1 (configuration not stated)	-16.4%	–
C#CCOCCOCCOCCNc1nc(N2CCN(C(=O)[C@H](CCCN=C(N)N)n3cc(C(N)[C@@H](C)CC)nn3)CC2)nc(N2CCN(C(=O)[C@H](CO)n3cc([C@@H](N)C(C)C)nn3)CC2)n1 (some centres not stated)	-18.2%	–
CC[C@]12c3[nH]c4cc(CCC(=O)N(C)C)ccc4c3CCN1C(=O)[C@@H](CC(=O)NCc1ccco1)C[C@@H]2C(=O)N1CCN(C(=O)c2ccco2)CC1	-1.33% [at 8.37 µM]	–

Structure (SMILES)	activity change, negative = inhibition	Potency
CCNCCC(=O)N1c2ccccc2Sc2ccc(NC(=O)OCC)cc21	–	12.6 µM (active)
COc1ccc(CNC(=O)C[C@H]2C[C@H](C(=O)N3CCOCC3)[C@@]3(C)c4[nH]c5cc(CCC(=O)N(C)C)ccc5c4CCN3C2=O)cc1OC	19.4%	–
C[C@@H]1C[C@@H]2O[C@H]2/C=C\C=C\C(=O)Cc2c(Cl)c(O)cc(O)c2C(=O)O1	–	3.16 µM (active)
Cc1cc(C)cc(-c2nnc(SCC(=O)NC3CC3)o2)c1	0.418%	–
CN(Cc1ccccn1)Cc1nc(-c2ccc(Cl)cc2)no1	-23.6%	–
COc1ccccc1NC(=O)COC(=O)CNC(=O)C1CCCCC1	-14.3%	–
Cc1ccc2c(O)c(Cc3ccccc3)c(=O)[nH]c2n1	7%	–
NS(=O)(=O)c1ccc(CNC(=S)NC(=O)c2ccco2)cc1	13.4%	–
COc1cc(/C=C/C(=O)OCC(=O)N2CCOCC2)ccc1OCC#N	3.73%	–
CCN(C(=O)CSc1ncnc2c1cnn2-c1ccccc1)C1CCS(=O)(=O)C1 (configuration not stated)	-22.6%	–
COc1ccccc1OCCNc1cc(N2CCOCC2)ccc1[N+](=O)[O-]	–	14.1 µM (active)
Cc1nn(-c2ncccn2)c2c1C(=O)CC(C)(C)C2Br (configuration not stated)	-27.1%	–
CCCOc1ccc(C2c3c(oc4cc(C)c(C)cc4c3=O)C(=O)N2CCCN2CCOCC2)cc1 (configuration not stated)	-7.54%	–
O=C(Nc1cc(Cl)ccc1N1CCOCC1)c1ccc(N2CCCC2=O)cc1	–	35.5 µM (active)
COc1ccc(C(C(=O)NC2CCCCC2)N(C(=O)CCl)c2ccccc2Cl)cc1 (configuration not stated)	–	2.82 µM (active)
CC(=O)c1c(C)[nH]c(C(=O)COc2ccc3c(C)cc(=O)oc3c2)c1C	-0.953%	–
COC(=O)CCCCCN1C(=O)NC(c2ccc(-c3ccccc3)cc2)C(C(=O)OCc2ccccc2)=C1C (configuration not stated)	4.51% [at 8.37 µM]	–
CCCc1nnc(SCC(=O)Nc2ccc(C(=O)OCC)cc2)o1	10.9%	–
Cc1nc(N)nc(Cl)c1CCC1OCCO1	4.05%	–
Cc1ccccc1-n1c(SCC(=O)NCc2cccs2)nnc1-c1ccncc1	-5.89%	–
O=C(NC(Nc1nc2ccc([N+](=O)[O-])cc2s1)(C(F)(F)F)C(F)(F)F)c1ccccc1	–	0.562 µM (active)
CCOC(=O)c1ccccc1NC(=O)CSc1nc2c(sc(=S)n2CC)c(=O)[nH]1	18.2%	–
CN1CCN(CCCCOc2cccc3ccccc23)CC1	–	10 µM (active)
CCCCNCCS(=O)(=O)NCc1ccccc1	9.37%	–
Cc1cccc(C)c1Nc1nnc(SCC(=O)Nc2sccc2C#N)s1	-9.42%	–

Structure (SMILES)	activity change, negative = inhibition	Potency
CCn1cc(/C=C2/SC(=S)NC2=O)c(C)n1	-23.4%	–
CC(C)(C)n1nnnc1C(c1ccc(F)cc1)N1CCN(Cc2ccc3c(c2)OCO3)CC1 (configuration not stated)	-0.102%	–
Nc1ccn(CC(=O)N2CCN(c3ccccn3)CC2)c(=O)n1	5%	–
Cc1cccc(-n2ncc3c(=O)[nH]c(SCC(=O)Nc4cc(C)on4)nc32)c1	0.218%	–
C/C(=N\NC(=O)Cc1ccc(Br)cc1)c1cccnc1	11%	–
COc1ccc(-c2nc3cc([N+](=O)[O-])ccc3o2)cc1OC	13.9%	–
CN1C(C(=O)NCC2CC2)CC2Cn3c(nc4ccccc43)C21 (configuration not stated)	22.1%	–
CC(C)(C)OC(=O)C[C@@H]1C/C=C\C[C@H](CC(=O)N[C@@H](CO)Cc2ccccc2)C(=O)N[C@H](Cc2ccccc2)COC1=O	-11.5%	–
O=C(NNC(=O)c1cc(S(=O)(=O)N2CCCCC2)ccc1Cl)c1ccccc1O	-11.9%	–
Cc1ccc2nc(-c3ccccn3)cc(C(=O)Nc3ccc4c(c3)OCO4)c2c1	-30%	–
CCOc1ccc(S(=O)(=O)N2CCCCC2)cc1NC(=O)CN1CCCC1c1cccs1 (configuration not stated)	–	4.47 µM (active)
COc1cc2c(-c3ccc4c(c3)OCO4)c(-c3ccsc3)oc(=O)c2cc1OC	-6.43% [at 8.37 µM]	–
O=C(O)c1cc(S(=O)(=O)Nc2ccc3cn[nH]c3c2)ccc1Br	7.46%	–
CC(C)c1cc(C(N)=O)c(NC(=O)c2cccc(COc3ccc(Br)cc3)c2)s1	–	10 µM (active)
Cc1cccc(NC(=O)c2cccnc2Cl)n1	-2.06%	–
O=C(NN=CC=Cc1ccccc1)C(O)C(O)C(=O)NN=CC=Cc1ccccc1 (configuration not stated)	14.2%	–
O=C1c2ccccc2C(=O)C1c1ccccc1F	-1.17%	–
Cc1ccc(OCc2cc(C(=O)N(C)CCc3ccccc3)no2)cc1C	-9.29%	–
Cc1ccc(-n2c(SCC(=O)N3c4ccccc4Sc4ccccc43)nnc2-c2ccncc2)cc1	7.58%	–
O=C(Nc1ccccc1C(=O)N1CCOCC1)c1ccc(CSc2ccccc2)cc1	-26%	–
Cc1nnc(NC(=O)/C=C/c2ccco2)s1	13%	–
Cc1c(Cl)c([N+](=O)[O-])nn1CCCC(=O)Nc1cc(Cl)ccc1Cl	-20.9%	–
